Shown is part of a subset that was picked to be rich in hits.
Tgondii IFNg: blocks Toxoplasma gondii growth in the presence of IFN-gamma; Toxoplasma gondii growth in IFN-gamma-treated host cells; active compounds read low; AID 1259416; activity change, negative = inhibition, % (test concentration not listed); 69,000 compounds, 3.8% hits; in the data active means activity change below about -70%, passing the limit was not always enough;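 further: host cells are HeLa cells infected with Toxoplasma gondii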
Of the large screens only hits and unclear results are named; the others gave an inactive call; ! = repeats disagree.

COCCCNC(=O)c1ccc(-c2nc(CN3CCc4ccccc43)c(C)o2)cc1	none
Cn1cccc1C(=O)NC[C@@H]1CCC[C@]2(CCN(S(C)(=O)=O)C2)O1	none
O=C(Nc1ccccc1)Nc1ccccc1SCCS(=O)(=O)c1ccc(Cl)cc1	none
Cc1ccc(NC(=O)OC2CCCCC2)cc1NC(=O)OC1CCCC1	Tgondii IFNg -105
CCCCC(=O)Nc1ccc(C(=O)NC2(CO)CCCC2)cc1	none
O=C(NCc1noc(Cc2ccccc2)n1)c1cccc2ccnn12	none
O=C(COc1ccc(Cl)cc1)Nc1c[nH]c(=O)[nH]c1=O	Tgondii IFNg -106
Cc1nc2c(Cl)cc(Cl)cc2c2nc(N)nn12	Tgondii IFNg -92
CCC(C(=O)N1CCCC(O)(c2ccc(F)cc2)CC1)n1cnc2ccccc21 (configuration not stated)	none
O=C(Cc1ccccc1F)NCC1CCC(c2cncn2Cc2cccnc2)CC1 (configuration not stated)	none
CC(C)N1c2sc(-c3ccccc3)nc2CC1C(=O)N1CCCCC1 (configuration not stated)	none
CCc1cnc(N2[C@H](C#N)[C@H](c3ccc(C#Cc4ccccc4F)cc3)[C@@H]2CO)s1	none
CN(C)c1ccc(C(=O)NCCCCCCC(=O)NO)cc1	Tgondii IFNg -88!
CN(CC1CCCCO1)C(=O)CCNS(C)(=O)=O (configuration not stated)	none
Cc1ccc(C2(O)C(=O)N(Cc3nc(-c4ccccc4)oc3C)c3ccccc32)cc1 (configuration not stated)	none
O=C(Nc1cccc(Cl)c1)Nc1ncc(CCNc2ncnc3ccsc23)s1	Tgondii IFNg -73
Cc1cn(CCNC(=O)Cc2c(C)[nH]c3c(C)ccc(C)c23)nn1	none
Cc1onc(-c2c(Cl)cccc2Cl)c1C(=O)N(C(C)C)C(C)C	none
CSc1nn(-c2c(Cl)cc(C(F)(F)F)cc2Cl)c(N)c1C#N	Tgondii IFNg -101
Cn1c(=O)c2[nH]cnc2n(C)c1=O	none
CCS(=O)(=O)N1CCCC2(COCCN(c3ccc(C)nn3)C2)C1 (configuration not stated)	none
CCOC(=O)N1CCN(C(=O)c2cccc(CC3CCNCC3)c2)CC1	none
CO[C@@H]1CN(C)C(=O)c2cc(NC(=O)c3nc4ccccc4s3)ccc2OC[C@@H](C)NC[C@H]1C	none
Clc1ccc(C2(c3ccc(-c4cn[nH]c4)cc3)CCNCC2)cc1	Tgondii IFNg -72
Cc1cc(Cl)ccc1NC(=O)CN1C(=O)CCc2cc(S(=O)(=O)N3CCCC3)ccc21	none
Cc1ccsc1CNc1ccc(C(=O)N(C)Cc2cc(C(C)C)on2)cc1	none
CN1CCN(Cc2n[nH]c(=O)n2CC2CCCCC2)CC1	none
C#CCN(Cc1ccc(F)cc1)C(=O)C1CCCN(C(=O)N(C)C)C1 (configuration not stated)	none
c1ccc(CSc2nnc3c(n2)[nH]c2ccccc23)cc1	none
COc1ccc(CNC(=O)c2nc(-c3ccc(C)cc3)n3c2CCCCC3)cc1	none
Cc1cccc2nc(C(=O)N(Cc3ccccc3)CC(C)CO)c(F)n12 (configuration not stated)	none
CC(C)C[C@H](NC(=O)[C@@H](NC(=O)c1cccc(-c2ccccc2)n1)[C@@H](C)O)B(O)O	none
CNC(=O)[C@@H]1C[C@@H](N)CN1C(=O)[C@@H](OC)c1ccccc1	none
CCc1ccc(CN2Cc3ccccc3C3(CCN(C)CC3)C2)o1	none
COc1ccc(-n2c(=O)c(C(=O)Nc3ccc(F)cc3C)c(O)c3cccnc32)cc1	none
Cc1ccc(S(=O)(=O)Nc2ccc3c(c2)CCC(=O)N3C)cc1Cl	none
Cc1cnc(CNC(=O)c2cccc(C3CCNC3)c2)cn1 (configuration not stated)	none
O=C1CCC(=O)NCC/C=C/CCN1	none
Cc1csc2c(N3CCC(O)(CO)CC3)ncnc12	none
O=C(CC1Nc2ccccc2OC1=O)Nc1ccc(Cl)cc1 (configuration not stated)	none
CCO[C@H]1CO[C@@]2(CCCN(S(=O)(=O)N(C)C)C2)C1	none
COc1ccc(-c2nc(C)c(CCNC(=O)c3cccc([N+](=O)[O-])c3)s2)cc1OC	none
COc1cccc(CNC(=O)N2CCN(C(=O)NC(C)C)CC3(CC(=O)N(C)C3)C2)c1 (configuration not stated)	none
S=c1nc[nH]c2nc[nH]c12	Tgondii IFNg -71
C[C@@H]1CN([C@@H](C)CO)C(=O)c2c(c3ccccc3n2C)-c2ccccc2CO[C@@H]1CN(C)C(=O)Nc1ccc2c(c1)OCO2	none
COc1cccc(-c2nc(Cn3nnc(C(=O)Nc4ccccc4)c3C)c(C)o2)c1OC	none
Cc1nc2nc[nH]n2c(=O)c1CC(=O)Nc1ccc2c(c1)CN(Cc1ccccc1)C2	none
Cc1cnn(CC(=O)Nc2cccc(CCc3ccncc3)c2)c1	none
CC(C)(C)c1cc(C(F)(F)F)nc(SCCCNC(=O)CCc2ccccc2)n1	Tgondii IFNg -74
CN(CCc1noc(C2CC2)n1)C(=O)C(=O)N1CCc2ccccc21	none
COc1ccc(CNC(=O)c2nc(N3CCOCC3)c3ccccc3n2)cc1	none
CS(=O)(=O)c1ccc(CN2CCCC(c3ccccc3)C2)cc1 (configuration not stated)	none
Cc1ccc(-c2nc(C(=O)NCCN3CCOCC3)c3n2CCCCC3)cc1	none
O=C(O)COc1ccccc1CN1CCCN(c2ccc(F)cc2)CC1	none
CC(=O)N1C(C(=O)O)Cc2c([nH]c3ccccc23)C1C (configuration not stated)	none
COc1ccc(Cl)cc1NC(=O)Nc1ccccc1	Tgondii IFNg -83
CN(C)C(=O)CN1CCOCC2(CCN(C(=O)Nc3ccc(Cl)cc3)CC2)C1	none
NC(=O)C1CCCc2c1[nH]c1ccc(Cl)cc21 (configuration not stated)	none
O=C(O)Cn1cnc2ccccc2c1=O	none
CCN1c2cc(C)ccc2-n2cccc2C12CCN(S(=O)(=O)Cc1ccccc1)CC2	none
OCC1(CCc2ccccc2)CCN(c2nccc(N3CCC(O)C3)n2)CC1 (configuration not stated)	none
O=C(c1cccc(F)c1)N1CCC2(CC1)Nc1ccccc1-n1cccc12	none
C[C@H]1CN([C@@H](C)CO)S(=O)(=O)c2ccc(C#CCC3CCCC3)cc2O[C@@H]1CN(C)C(=O)c1cnccn1	none
Cc1ccc2c(c1C)-n1cccc1C1(CCN(S(C)(=O)=O)CC1)N2	none
O=C(CCN1CCOCC1)C1CC2(CO1)CN(C(=O)c1ccc(F)cc1)c1ccccc12 (configuration not stated)	none
COc1ccc(OC)c(NC(=O)c2nnn(Cc3nc(-c4ccc(OC(C)C)cc4)oc3C)c2C)c1	none
CC(CC(=O)Nc1cccc(N2CCCC2)c1)n1cccn1 (configuration not stated)	none
COc1ccc(C(=O)Nc2ccnn2C2CCN(CC3CNC(=O)O3)CC2)cc1 (configuration not stated)	none
N#Cc1c(N)nc(Sc2ccc(Cl)cc2)c(C#N)c1-c1ccccc1	Tgondii IFNg -92.0
Cc1cccc(-c2nnc(-c3nc(Nc4ccc(F)cc4)c4ccccc4n3)o2)c1	none
COc1ccc(-c2nc(C)c(CCNC(=O)c3ccc(Cl)cc3)s2)cc1	none
COc1ccc(OC)c(-c2cc(C(N)=O)ccc2C)c1	Tgondii IFNg -76
CC(Cc1ccc2c(c1)OCO2)CN1CC2C[C@@H](O)CN2C[C@H]1C (some centres not stated)	Tgondii IFNg -86
CCn1c(C2CCCN(C(=O)Cc3ccc4c(c3)OCO4)C2)nn(C)c1=O (configuration not stated)	none
